# Data as given in PubChem BioAssay AID1159580 (chemical genetic matrix, 2015).
# Among all 5,500 compounds or so, about 2,000 (36%) were called active. Another 18% or so got no clear call; they are omitted. The list shows a part of the results. Values without a mark were called inactive. Rule as the data show it: active = normalized growth mostly below about 0.91 (no sharp cut-off); inconclusive = no clear call, values can overlap the other calls; inactive = mostly above about 0.92.
# Assay: chemical genetic growth profiling, strain panel (AID 1159580);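 also: tested at 20 µM; growth read once vehicle control cultures reached saturation at 30 °C; 1 = growth at the plate median or of vehicle wells; lower values mean less growth of the strain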
# Settings: growth OD
compound,measurement,setting,value
O=C(O)c1cccnc1,normalized growth,"S. cerevisiae deletion strains, locus YJR075W, strain HOC1, stronger effect = lower value",1.06
same,normalized growth,"S. cerevisiae deletion strains, locus YKL009W, strain mrt4, stronger effect = lower value",0.982
same,normalized growth,"S. cerevisiae deletion strains, locus YKL068W, stronger effect = lower value",0.991
same,normalized growth,"S. cerevisiae deletion strains, locus YKL085W, strain MDH1 (second series), stronger effect = lower value",1.01
same,normalized growth,"S. cerevisiae deletion strains, locus YKL085W, strain MDH1, stronger effect = lower value",1.01
same,normalized growth,"S. cerevisiae deletion strains, locus YKL160W, strain elf1, stronger effect = lower value",1.01
same,normalized growth,"S. cerevisiae deletion strains, locus YKL190W, strain CNB1, stronger effect = lower value",0.997
same,normalized growth,"S. cerevisiae deletion strains, locus YKR001C, strain vps1, stronger effect = lower value",0.986
same,normalized growth,"S. cerevisiae deletion strains, locus YKR026C, strain gcn3, stronger effect = lower value",0.988
same,normalized growth,"S. cerevisiae deletion strains, locus YKR091W, strain srl3, stronger effect = lower value",0.996
same,normalized growth,"S. cerevisiae deletion strains, locus YLL001W, strain dnm1, stronger effect = lower value",0.999
same,normalized growth,"S. cerevisiae deletion strains, locus YLL026W, stronger effect = lower value",1
same,normalized growth,"S. cerevisiae deletion strains, locus YLL041C, strain sdh2, stronger effect = lower value",0.992
same,normalized growth,"S. cerevisiae deletion strains, locus YLR027C, strain aat2, stronger effect = lower value",1
same,normalized growth,"S. cerevisiae deletion strains, locus YLR039C, strain RIC1, stronger effect = lower value",0.982
same,normalized growth,"S. cerevisiae deletion strains, locus YLR058C, strain SHM2, stronger effect = lower value",0.981
same,normalized growth,"S. cerevisiae deletion strains, locus YLR102C, strain apc9, stronger effect = lower value",0.997
same,normalized growth,"S. cerevisiae deletion strains, locus YLR113W, strain HOG1, stronger effect = lower value",0.995
same,normalized growth,"S. cerevisiae deletion strains, locus YLR221C, strain rsa3, stronger effect = lower value",1.02
same,normalized growth,"S. cerevisiae deletion strains, locus YLR258W, strain gsy2, stronger effect = lower value",1.01
same,normalized growth,"S. cerevisiae deletion strains, locus YLR262C, strain YPT6 (second series), stronger effect = lower value",1.01
same,normalized growth,"S. cerevisiae deletion strains, locus YLR262C, strain YPT6, stronger effect = lower value",0.941
same,normalized growth,"S. cerevisiae deletion strains, locus YLR268W, strain sec22, stronger effect = lower value",1.13 [resistant] (active)
same,normalized growth,"S. cerevisiae deletion strains, locus YLR320W, strain mms22, stronger effect = lower value",1.02
same,normalized growth,"S. cerevisiae deletion strains, locus YLR330W, strain CHS5, stronger effect = lower value",0.999
same,normalized growth,"S. cerevisiae deletion strains, locus YLR342W, strain FKS1 (second series), stronger effect = lower value",0.999
same,normalized growth,"S. cerevisiae deletion strains, locus YLR342W, strain FKS1, stronger effect = lower value",0.992
same,normalized growth,"S. cerevisiae deletion strains, locus YLR357W, strain rsc2, stronger effect = lower value",0.991
same,normalized growth,"S. cerevisiae deletion strains, locus YLR370C, strain arc18, stronger effect = lower value",1
same,normalized growth,"S. cerevisiae deletion strains, locus YLR371W, strain rom2, stronger effect = lower value",0.985
same,normalized growth,"S. cerevisiae deletion strains, locus YLR384C, strain iki3, stronger effect = lower value",1.01
same,normalized growth,"S. cerevisiae deletion strains, locus YLR418C, strain cdc73, stronger effect = lower value",1.04
same,normalized growth,"S. cerevisiae deletion strains, locus YML016C, strain PPZ1, stronger effect = lower value",1.01
same,normalized growth,"S. cerevisiae deletion strains, locus YML032C, strain rad52, stronger effect = lower value",1.05
same,normalized growth,"S. cerevisiae deletion strains, locus YML120C, strain ndi1, stronger effect = lower value",0.993
same,normalized growth,"S. cerevisiae deletion strains, locus YML124C, strain tub3, stronger effect = lower value",0.995
same,normalized growth,"S. cerevisiae deletion strains, locus YMR058W, strain fet3, stronger effect = lower value",0.996
same,normalized growth,"S. cerevisiae deletion strains, locus YMR078C, strain ctf18, stronger effect = lower value",0.991
same,normalized growth,"S. cerevisiae deletion strains, locus YMR125W, strain sto1, stronger effect = lower value",0.979
same,normalized growth,"S. cerevisiae deletion strains, locus YMR129W, stronger effect = lower value",0.97
same,normalized growth,"S. cerevisiae deletion strains, locus YMR205C, strain PFK2, stronger effect = lower value",1.04
same,normalized growth,"S. cerevisiae deletion strains, locus YMR223W, strain ubp8, stronger effect = lower value",1
same,normalized growth,"S. cerevisiae deletion strains, locus YMR231W, strain pep5, stronger effect = lower value",1
same,normalized growth,"S. cerevisiae deletion strains, locus YMR263W, strain SAP30, stronger effect = lower value",1.01
same,normalized growth,"S. cerevisiae deletion strains, locus YMR307W, strain GAS1, stronger effect = lower value",0.938
same,normalized growth,"S. cerevisiae deletion strains, locus YNL067W, strain RPL9B, stronger effect = lower value",1.03
same,normalized growth,"S. cerevisiae deletion strains, locus YNL071W, strain lat1, stronger effect = lower value",0.975
same,normalized growth,"S. cerevisiae deletion strains, locus YNL128W, strain TEP1, stronger effect = lower value",0.971
same,normalized growth,"S. cerevisiae deletion strains, locus YNL153C, strain GIM3, stronger effect = lower value",1.03
same,normalized growth,"S. cerevisiae deletion strains, locus YNL183C, strain NPR1, stronger effect = lower value",0.961
same,normalized growth,"S. cerevisiae deletion strains, locus YNL209W, strain ssb2, stronger effect = lower value",0.99
same,normalized growth,"S. cerevisiae deletion strains, locus YNL233W, strain BNI4, stronger effect = lower value",1.05
same,normalized growth,"S. cerevisiae deletion strains, locus YNL248C, strain rpa49, stronger effect = lower value",1.01
same,normalized growth,"S. cerevisiae deletion strains, locus YNL250W, strain rad50, stronger effect = lower value",0.991
same,normalized growth,"S. cerevisiae deletion strains, locus YNL271C, strain bni1, stronger effect = lower value",0.992
same,normalized growth,"S. cerevisiae deletion strains, locus YNL298W, strain CLA4, stronger effect = lower value",0.977
same,normalized growth,"S. cerevisiae deletion strains, locus YNL307C, strain MCK1, stronger effect = lower value",1.02
same,normalized growth,"S. cerevisiae deletion strains, locus YNL322C, strain KRE1 (second series), stronger effect = lower value",0.997
same,normalized growth,"S. cerevisiae deletion strains, locus YNL322C, strain KRE1, stronger effect = lower value",0.996
same,normalized growth,"S. cerevisiae deletion strains, locus YNR049C, strain mso1, stronger effect = lower value",0.994
same,normalized growth,"S. cerevisiae deletion strains, locus YNR052C, strain pop2, stronger effect = lower value",1
same,normalized growth,"S. cerevisiae deletion strains, locus YOL006C, strain TOP1, stronger effect = lower value",1.03
same,normalized growth,"S. cerevisiae deletion strains, locus YOL012C, strain htz1",1.06
same,normalized growth,"S. cerevisiae deletion strains, locus YOL147C, strain pex11, stronger effect = lower value",1
same,normalized growth,"S. cerevisiae deletion strains, locus YOR001W, strain rrp6, stronger effect = lower value",0.977
same,normalized growth,"S. cerevisiae deletion strains, locus YOR061W, strain CKA2, stronger effect = lower value",0.97
same,normalized growth,"S. cerevisiae deletion strains, locus YOR069W, strain VPS5, stronger effect = lower value",0.996
same,normalized growth,"S. cerevisiae deletion strains, locus YOR070C, strain gyp1, stronger effect = lower value",1
same,normalized growth,"S. cerevisiae deletion strains, locus YOR080W, strain dia2, stronger effect = lower value",0.993
same,normalized growth,"S. cerevisiae deletion strains, locus YOR083W, strain WHI5, stronger effect = lower value",1.03
same,normalized growth,"S. cerevisiae deletion strains, locus YOR106W, strain vam3, stronger effect = lower value",1.05
same,normalized growth,"S. cerevisiae deletion strains, locus YOR136W, strain idh2, stronger effect = lower value",1
same,normalized growth,"S. cerevisiae deletion strains, locus YOR144C, strain elg1, stronger effect = lower value",0.995
same,normalized growth,"S. cerevisiae deletion strains, locus YOR184W, strain ser1, stronger effect = lower value",1.03
same,normalized growth,"S. cerevisiae deletion strains, locus YOR231W, strain MKK1, stronger effect = lower value",1.01
same,normalized growth,"S. cerevisiae deletion strains, locus YOR265W, strain rbl2, stronger effect = lower value",1
same,normalized growth,"S. cerevisiae deletion strains, locus YOR270C, strain vph1, stronger effect = lower value",0.978
same,normalized growth,"S. cerevisiae deletion strains, locus YOR290C, strain snf2, stronger effect = lower value",0.996
same,normalized growth,"S. cerevisiae deletion strains, locus YOR316C, strain cot1, stronger effect = lower value",0.998
same,normalized growth,"S. cerevisiae deletion strains, locus YPL051W, strain arl3, stronger effect = lower value",1.05
same,normalized growth,"S. cerevisiae deletion strains, locus YPL055C, strain LGE1, stronger effect = lower value",1.01
same,normalized growth,"S. cerevisiae deletion strains, locus YPL078C, strain atp4, stronger effect = lower value",0.999
same,normalized growth,"S. cerevisiae deletion strains, locus YPL106C, strain sse1, stronger effect = lower value",1.03
same,normalized growth,"S. cerevisiae deletion strains, locus YPL240C, strain hsp82, stronger effect = lower value",1.01
same,normalized growth,"S. cerevisiae deletion strains, locus YPL241C, strain CIN2, stronger effect = lower value",0.992
same,normalized growth,"S. cerevisiae deletion strains, locus YPL256C, strain CLN2, stronger effect = lower value",1.01
same,normalized growth,"S. cerevisiae deletion strains, locus YPR119W, strain clb2, stronger effect = lower value",0.998
same,normalized growth,"S. cerevisiae deletion strains, locus YPR141C, strain kar3, stronger effect = lower value",0.991
same,normalized growth,"S. cerevisiae deletion strains, locus YPR163C, strain tif3, stronger effect = lower value",0.995
same,normalized growth,"S. cerevisiae deletion strains, locus YPR167C, strain met16, stronger effect = lower value",1
same,normalized growth,"S. cerevisiae deletion strains, strain wtn01, stronger effect = lower value",1.04
same,normalized growth,"S. cerevisiae strains, strain wild type, stronger effect = lower value",0.995
